Compounds with a hit are over-represented: about 6.2% of the library has one in this group of screens.
LASV entry inh: inhibitors of Lassa virus binding or cell entry | Lassa virus pseudotype entry inhibition, cell reporter | Potency, µM (doses to about 37.9 µM), actives largely listed as inhibitors | 300,000 compounds, 1.2% hits; calls by dose curve; tested in HEK293 cells; note: nearly all actives have a fitted effect of over 50% in size
HCMV antiviral: human cytomegalovirus inhibition | HFF cells, HCMV-luciferase reporter, 72 h; hits give low values | 410,000 compounds, 4.5% hits | activity change, negative = inhibition, % at 57.5 µM | AID 1259415; in the data active = activity change below about -60%; inconclusive = no clear call, values can overlap the other calls; inactive = above about -39%
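Human foreskin fibroblasts infected with luciferase-reporter HCMV at MOI 1 PFU/cell, compounds at two doses. Luciferase measured 72 h post infection; normalized to buffer-only basal and Salinomycin (10uM) controls.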
Marburg entry inh: blocks Marburg virus binding to or entry into cells | Marburg virus pseudotyped entry inhibition, cell reporter | 300,000 compounds, 1.8% hits | Potency, µM (top dose mostly 37.8 µM), usual class: inhibitors; calls by dose curve; tested in HEK293 cells
FMDV inh: blocks foot and mouth disease virus. FMDV antiviral cell-based qHTS. Potency, µM (doses to about 57.9 µM), most hits filed as inhibitors. 410,000 compounds, 1.2% hits; calls by dose curve; tested in HEK293T cells; note: read-out not given here; nearly all actives have a fitted effect of over 45% in size
Of the large screens only hits and unclear results are named; the others gave an inactive call; ! = not active in a repeat.

CCOC(=O)[C@H]1[C@H]2COc3ccccc3[C@@H]2N2C(=O)c3cc(C)ccc3NC(=O)[C@@]12C	none (no result: LASV entry inh, Marburg entry inh)
CN(C)S(=O)(=O)c1cccc(NC(=O)c2ccc(N3CCOCC3)c([N+](=O)[O-])c2)c1	LASV entry inh inconclusive, HCMV antiviral -70.9, Marburg entry inh inconclusive, FMDV inh inconclusive
CCCC[C@@H](CNC)NC[C@H](NCCCCC1CCCCC1)C(C)C	HCMV antiviral -99 (no result: LASV entry inh, Marburg entry inh)
COc1cc(OC)c(NS(=O)(=O)c2ccc(Cl)c(C(=O)OC(C)C(=O)N3CCCC3)c2)cc1Cl (configuration not stated)	HCMV antiviral -64, Marburg entry inh inconclusive, FMDV inh inconclusive
COc1ccc(NC(=O)CSc2nnc(C3CCCCC3)o2)c(OC)c1	none
CC(C)(C)C1CCc2c(sc(NC(=O)C3CCCO3)c2C(N)=O)C1 (configuration not stated)	LASV entry inh 17.8µM, HCMV antiviral inconclusive, Marburg entry inh inconclusive
CCc1c(C)sc2c1CCN(C(=O)Nc1ccc(F)c(Cl)c1)C2c1ccc(F)cc1 (configuration not stated)	LASV entry inh inconclusive, HCMV antiviral -104, FMDV inh 40µM (no result: Marburg entry inh)
O=C(Nc1ccc(S(=O)(=O)N2CCCC2)cc1)c1cccs1	LASV entry inh inconclusive, HCMV antiviral inconclusive
COc1ccc([C@H]2c3cc(OC)c(OC)cc3C[C@@H](C)[C@@H]2C)cc1OC	none (no result: LASV entry inh, HCMV antiviral, Marburg entry inh)
CCCc1[nH]nc2c1C(c1ccccc1OC)C(C#N)=C(N)O2 (configuration not stated)	FMDV inh 28µM
NC(Cc1ccc(C(F)(F)F)cc1)c1csc(NC(=O)NCCc2ccccc2)n1 (configuration not stated)	HCMV antiviral -101, FMDV inh inconclusive (no result: LASV entry inh, Marburg entry inh)
CCn1ncc2c(=O)c(C(=O)c3ccccc3)c[nH]c21	none (no result: LASV entry inh, Marburg entry inh, FMDV inh)
CCOc1ccc(NC(=S)NNC(=O)c2cc(Br)ccc2Cl)cc1	none
COc1ccc(C2=C(C)C(=NCCCN3CCN(c4cc(C)ccc4C)CC3)NS2(=O)=O)cc1	HCMV antiviral -91
Cc1ccccc1N/C(SCc1cccc(Br)c1)=C(/C#N)C(N)=O	HCMV antiviral -68
Cc1ccc(C(=O)C2CCN(CC(=O)N3CCN(c4ccc(F)cc4)CC3)CC2)cc1	HCMV antiviral -70, Marburg entry inh inconclusive
CS(=O)(=O)c1ncc(Cl)c(C(=O)Nc2ccc3ccccc3c2)n1	LASV entry inh inconclusive, HCMV antiviral -98.0, Marburg entry inh 8.91µM, FMDV inh 12.6µM
O=C(Nc1cccc(C(F)(F)F)c1)C1CCN(c2nnc(-n3cccc3)s2)CC1	LASV entry inh inconclusive (no result: Marburg entry inh)
Cc1ccc(S(=O)(=O)Nc2ccc3c(c2)C(=O)N([C@@H](C)CO)C[C@@H](C)[C@@H](CN(C)CC2CC2)OCCCC[C@@H](C)O3)cc1	FMDV inh inconclusive (no result: LASV entry inh, Marburg entry inh)
CC(C)(C)c1cc(C=C(C#N)C#N)cc(C(C)(C)C)c1O	LASV entry inh 0.41µM, HCMV antiviral -100, Marburg entry inh 2.1µM, FMDV inh 4µM!
CCOc1ccc(-c2c(C(=O)N/N=C/c3ccc(O)cc3)nnn2-c2nonc2N)cc1	LASV entry inh inconclusive
CCc1ccc(S(=O)(=O)/N=C2\C=C(Nc3ccc(C(=O)O)cc3)C(=O)c3ccccc32)cc1	LASV entry inh inconclusive, HCMV antiviral -98, Marburg entry inh inconclusive, FMDV inh inconclusive
CCOc1ccc(NS(=O)(=O)c2ccc(NC(=O)C3CCCO3)cc2)cc1 (configuration not stated)	LASV entry inh 8.9µM
O=C(CC(c1ccccc1)c1cc(Br)ccc1O)N1CCCC1 (configuration not stated)	none
COc1cc(C(=O)NC(=S)N(CCc2ccccc2)CCc2ccccc2)cc(OC)c1OC	LASV entry inh inconclusive, Marburg entry inh 3.16µM
C[C@@H]1O[C@@H](O[C@H]2C[C@@H](O)[C@]3(CO)[C@H]4[C@H](O)C[C@]5(C)[C@@H](C6=CC(=O)OC6)CC[C@]5(O)[C@@H]4CC[C@]3(O)C2)[C@H](O)[C@H](O)[C@H]1O	LASV entry inh 0.0461µM, Marburg entry inh 0.0651µM, FMDV inh inconclusive (no result: HCMV antiviral)
Cn1c(O)c(C2=c3ccccc3=NC2=O)sc1=Nc1ccc(Cl)cc1	HCMV antiviral -67, Marburg entry inh inconclusive
CCc1ccc(NC(=O)CSc2nccn2-c2ccc(OC)cc2)cc1	HCMV antiviral -100 (no result: Marburg entry inh)
C[C@@H]1CN([C@H](C)CO)C(=O)c2c(c3ccccc3n2C)-c2ccccc2CO[C@H]1CN(C)Cc1ccccc1	none (no result: LASV entry inh, Marburg entry inh)
C[C@@H]1CC2[C@@H]3CC[C@H]4CC(=O)CC[C@]4(C)C3=CC[C@]2(C)[C@@]1(O)C(=O)CO (some centres not stated)	HCMV antiviral -100.9, FMDV inh inconclusive
O=C(O)CCN1C(=O)c2ccc(NC(=O)CSc3ccc(Cl)cc3)cc2C1=O	none
Cc1oc(-c2ccc(C(=O)Nc3ccc(F)cc3)cc2)nc1COc1ccccc1	HCMV antiviral inconclusive, FMDV inh inconclusive (no result: Marburg entry inh)
COc1cc(SC#N)ccc1N=Cc1c(C)[nH]n(-c2ccc(C)c(C)c2)c1=O	LASV entry inh 11.2µM, HCMV antiviral -65.0, Marburg entry inh inconclusive, FMDV inh 12.6µM
O=S(=O)(c1ccc(NC(=S)NCc2ccco2)cc1)N1CCCC1	none
CC(c1ccccc1C(O)c1ccccc1)N(C)C (configuration not stated)	none (no result: FMDV inh)
O=C(CSc1n[nH]c(-c2ccc(S(=O)(=O)NC3CCCCC3)cc2)n1)N1CCCC1	LASV entry inh inconclusive, HCMV antiviral -61 (no result: FMDV inh)
O=C(Nc1ncc(Cc2ccccc2)s1)c1cccs1	LASV entry inh inconclusive, Marburg entry inh inconclusive
Cc1ccc(-n2c(CCC(=O)O)ccc2-c2cccs2)cc1C	none
N#Cc1ccc(CSc2nnc(-c3c[nH]c4ccccc34)n2-c2ccccc2)cc1	LASV entry inh inconclusive, HCMV antiviral -64, Marburg entry inh 2.5µM, FMDV inh inconclusive
CC(=O)c1ccc(C(=O)Nc2ccc(N3CCOCC3)cc2)cc1	none
CN(C)C(=O)Oc1ccc(OCc2nc3ccccc3[nH]2)cc1	LASV entry inh 9.2µM, Marburg entry inh inconclusive
CCOC(=O)C1=C(CCc2ccccc2)NC(=O)NC1c1ccc(Br)cc1 (configuration not stated)	none (no result: LASV entry inh, Marburg entry inh)
O=C(c1cc(COc2ccc(F)c(F)c2)on1)N1CCSCC1	LASV entry inh inconclusive
Fc1cc(Cl)ccc1Nc1nc(NCc2ccccc2)nc2ccsc12	FMDV inh inconclusive (no result: LASV entry inh, Marburg entry inh)
Cc1ccc(C)c(OCc2cc(C(=O)NC3CCN(Cc4ccccc4)CC3)no2)c1	HCMV antiviral -85.3, FMDV inh inconclusive (no result: LASV entry inh, Marburg entry inh)
CCOc1cc(CNn2cnnc2)cc(Br)c1OCC(=O)NC1CCCCC1	none
Cc1nc2cc(NC(=O)Nc3ccc(N4CCOCC4)cc3)ccc2n1C	HCMV antiviral -63.4
CC1CCN(C(=O)CSc2n[nH]c(-c3ccc(F)cc3)n2)CC1	LASV entry inh inconclusive (no result: Marburg entry inh)
Cc1nc([N+](=O)[O-])c(Br)n1CC(=O)c1ccc(F)cc1	LASV entry inh inconclusive, Marburg entry inh inconclusive
Cc1[nH]n(-c2ccccc2)c(=O)c1/C=N/NC(=O)c1cccc([N+](=O)[O-])c1	LASV entry inh inconclusive, HCMV antiviral -104.2, Marburg entry inh inconclusive
CCCCCCCCCc1ccc(OCCOCCO)cc1	FMDV inh 11µM (no result: LASV entry inh, HCMV antiviral, Marburg entry inh)
CCOC(=O)c1sc(N)c(C(=O)Nc2ccccc2OC)c1C	LASV entry inh 2.5µM, Marburg entry inh inconclusive
COc1ccccc1CNC(=O)c1cc(C)nc2ccccc12	none
CC(C)[C@@H]1CC[C@@H](C)C[C@H]1OC(=O)C[n+]1cc(-c2ccc(Cl)cc2)n2c1CCCCC2	LASV entry inh inconclusive, HCMV antiviral -97, Marburg entry inh inconclusive, FMDV inh inconclusive
Cc1ccc(C(=O)C2=C(O)C(=O)N(Cc3cccnc3)C2c2ccc(Cl)cc2)o1 (configuration not stated)	FMDV inh 16µM
CNC(=O)c1c(NC(=O)CCS(=O)(=O)c2ccccc2)sc2c1CCN(C(=O)OC)C2	none
COc1cc(N)ccc1-c1cc2ccccc2oc1=O	none (no result: LASV entry inh, Marburg entry inh)
CCc1cc2c(SCC(=O)N3CCN(C(=O)c4cccs4)CC3)ncnc2s1	FMDV inh inconclusive (no result: LASV entry inh, Marburg entry inh)
CC1=NN(C(C#N)c2ccccc2C)C(C)(C)C1 (configuration not stated)	HCMV antiviral -64.6

Source: PubChem BioAssay
